Bioassay records from PubChem BioAssay.
WRN inhibitor = inhibitors of human WRN helicase; Q14191; WRN helicase unwinding, fluorescent forked duplex, kinetic; Potency, µM (series often up to 114 µM), without a hit: at the highest dose activity change, negative = inhibition, hits mostly inhibitors; 0.46% of 360,000 active; AID 651768; also: nearly all actives have a fitted effect of over 55% in size
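Screening of the MLSMR collection measured strand separation of a quenched forked DNA duplex (100 nM) by 20 nM WRN with 2 mM ATP, all final. Compounds were preincubated with enzyme 15 min at room temperature.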
BLM helicase inh = Bloom syndrome helicase (human) inhibition; recombinant BLM DNA unwinding, fluorescence dequenching; Potency, µM (series often up to 56.1 µM), inactives show at the top dose activity change, negative = inhibition, most hits filed as inhibitors; 0.2% of 350,000 active; AID 2528;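 also: plate controls were vehicle for no effect and no enzyme for full effect; nearly all actives have a fitted effect of over 35% in size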
APEX1 inh = inhibitors of human APE1 endonuclease; P27695; recombinant APE1, TAMRA/BHQ-2 abasic DNA cleavage fluorescence; Potency, µM (top dose mostly 65.8 µM), for the others: at the top dose activity change, negative = inhibition, most hits filed as inhibitors; 0.35% of 350,000 active; AID 2517;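 also: plate controls were vehicle for no effect and reference inhibitor for full effect; nearly all actives have a fitted effect of over 55% in size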
Target sequence (P27695 whole entry, looked up): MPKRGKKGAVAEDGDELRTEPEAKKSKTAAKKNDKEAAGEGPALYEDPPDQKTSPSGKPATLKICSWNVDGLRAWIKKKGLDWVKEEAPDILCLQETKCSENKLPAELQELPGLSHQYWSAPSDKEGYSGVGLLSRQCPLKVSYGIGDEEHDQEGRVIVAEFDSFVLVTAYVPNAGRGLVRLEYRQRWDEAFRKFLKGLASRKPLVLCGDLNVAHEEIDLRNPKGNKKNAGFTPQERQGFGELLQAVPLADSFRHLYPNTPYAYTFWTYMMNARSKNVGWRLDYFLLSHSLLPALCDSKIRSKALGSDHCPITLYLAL
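Readout is kinetic fluorescence (ex 525, em 598 nm) from cleavage of 50 nM TAMRA/BHQ-2 THF abasic duplex by 0.75 nM APE1, compound added 15 min beforehand at RT.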
TexasRed fluor = alters Texas Red total fluorescence, flagging assay interference; TRb/SRC2 Texas Red total fluorescence interference; Potency, µM (doses to about 106 µM), for the others: top-dose fluorescence change, negative = quenching; 0.29% of 280,000 active; active = well fitted curve in either direction with a large enough effect; inconclusive = small, poorly fitted or top-dose-only effect
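Flags fluorescent or light-absorbing compounds by total fluorescence, S + 2P, at 555 nm excitation and 632 nm emission. Mixture: 20 nM Texas Red SRC2 peptide, 0.6 uM human TRb LBD, 1 uM T3, 5% DMSO; compound exposure 5 h at ambient temperature.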
TRb SRC2 PPI = TRbeta-SRC2 interaction inhibition; AID 1469; 0.065% of 280,000 active; Potency, µM (top dose mostly 106 µM), for inactives: at the highest dose activity change, negative = inhibition, most hits filed as inhibitors; TRbeta-SRC2 peptide binding, fluorescence polarization; receptor liganded with 1 µM T3;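 also: plate controls were bound peptide for no effect and peptide without receptor for full effect; nearly all actives have a fitted effect of over 50% in size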
Target sequence (P10828 whole entry, looked up): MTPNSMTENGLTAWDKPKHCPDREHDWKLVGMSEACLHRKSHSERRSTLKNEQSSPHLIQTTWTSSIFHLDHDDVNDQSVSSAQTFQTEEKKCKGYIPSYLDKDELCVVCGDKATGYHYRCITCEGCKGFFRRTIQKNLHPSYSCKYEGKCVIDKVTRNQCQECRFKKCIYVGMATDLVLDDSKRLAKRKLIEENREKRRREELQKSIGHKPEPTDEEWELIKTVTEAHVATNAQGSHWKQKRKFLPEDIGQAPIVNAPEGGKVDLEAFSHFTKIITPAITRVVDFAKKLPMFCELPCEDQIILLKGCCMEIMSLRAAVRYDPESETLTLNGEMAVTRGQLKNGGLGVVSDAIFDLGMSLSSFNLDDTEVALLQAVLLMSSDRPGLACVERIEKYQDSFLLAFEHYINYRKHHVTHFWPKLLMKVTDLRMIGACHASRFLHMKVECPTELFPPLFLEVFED
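Binding of a 20-amino-acid Texas Red SRC2 peptide (20 nM) to TRb ligand-binding domain (0.6 uM) with agonist T3 at 1 uM was followed by fluorescence polarization after a 5 hr room-temperature incubation.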
RECQ1 inh = RECQ1 (human) helicase inhibition. P46063. RECQ1 DNA unwinding, red fluorescence kinetic read. Potency, µM (titrated, usually from 57.3 µM), without a hit: at the top dose activity, negative = inhibition, hits mostly inhibitors. 0.54% of 240,000 active;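 also: plate controls were vehicle for no effect and no enzyme for full effect; nearly all actives have a fitted effect of over 30% in size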
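RECQ1T1 50 nM; forked duplex (20 bp + 30-nt ss tails) 200 nM, ATP 2 mM final; pH 8.0, 2 mM MgCl2, 2.5 ug/ml poly(dI-dC); 15 min compound preincubation; discontinuous kinetic read over 2 h at RT.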
Active calls of the source: *; i = inactive; ? = inconclusive; . = no result given; ! = not active in a repeat; [ ] = dose if it differs, or a comment. Compounds with a hit are over-represented: about 0.91% of the library has one in this group of screens. Unless noted, calls follow the shape of the dose curve; as a rule, active = well fitted curve in the direction sought with a large enough effect; inconclusive = small, poorly fitted or top-dose-only effect, or another doubt; inactive = no such curve, though single readings can be large; an effect the other way counts as inactive or inconclusive. Unless noted, % is scaled to controls: 0 for no effect and ±100 for the full control effect; potency is read from the fitted curve at half-maximal effect.

SMILES	WRN inhibitor	BLM helicase inh	APEX1 inh	TexasRed fluor	TRb SRC2 PPI	RECQ1 inh
CCOCCOCCOCCO	.	.	.	-4.8%[201 µM]	-6.0%[201 µM]	.
COc1ccc(OC)c2sc(N(CCCN(C)C)C(=O)c3ccc(S(=O)(=O)N4CCc5ccccc5C4)cc3)nc12	.	.	29.9µM*	.	.	.
O=C(NCc1cccnc1)C(=O)NCC(c1cccnc1)N1CCN(c2ccccc2F)CC1 (stereo unspecified)	.	1.5%	.	100µM*[quencher]	-23.8%	.
Cc1ccc2cccc(NC(=O)COc3ccccc3Cl)c2n1	.	-4.1%	.	15.8µM*[quencher]	-15.4%	.
O=C(O)CCCCCNc1ccc2nsnc2c1[N+](=O)[O-]	-3.2%	-5.3%	-3.2%	35.5µM*[quencher]	-12.2%[53 µM]	-2.3%
O=C(CCCOc1ccc(Cl)cc1Cl)N/N=C/c1ccccc1O	5.1%	0.6%	1.5%	31.6µM*[quencher]	-15.9%[53 µM]	-11.0%
CN(C)c1ccc(NC2=C([N+](=O)[O-])CS(=O)(=O)C2)cc1	-1.0%	-6.9%	-8.0%	-7.2%	-6.5%	20µM*
O=C1Nc2ccccc2C1=Nc1ccc(S(=O)(=O)Nc2nccs2)cc1	20µM*	-5.6%	-4.5%	1.4%	3.6%	1.3%
COc1ccc2c(c1)c1c(c(=O)n(-c3ccc(F)c(Cl)c3)c(=O)n1Cc1ccccc1C)n2C	.	-2.8%	.	-0.5%	3.1%	.
COc1ccc(NC(=O)CN2C(=O)S/C(=C/c3cccn3-c3ccc(C(=O)O)cc3)C2=O)cc1	.	?	1.68µM*	.	.	.
NNc1ccc([N+](=O)[O-])c2[nH][nH]c(=O)c12	20µM*	.	.	.	.	.
N#CC1=C(N)Oc2c(ccc3cccnc23)C1c1ccccc1 (stereo unspecified)	-4.3%	-3.7%	-3.1%	-0.5%	3.8%	-3.3%
O=C(c1coc(=O)c(Br)c1)N1CCCc2ccccc21	?	?	?	?	10.4%	35.5µM*
CCOC(=O)c1cc(NC(=O)CN2CCCC2)cc(C(=O)OCC)c1	19.1%	3.2%	9.3%	.	.	.
COC(CNC(=O)c1cccnc1)OC	9.3%	-0.6%	4.1%	-2.3%	6.0%	0.3%
C=CC(C)(C)c1[nH]c2ccccc2c1C1=C(O)C(=O)C(c2c[nH]c3c(CC=C(C)C)cccc23)=C(O)C1=O	.	6.31µM*	20µM*	-14.3%	-9.0%	10µM*
CCN(CC)c1ccc(NC2=C(Cl)C(=O)c3ccccc3C2=O)cc1	-11.1%	-19.1%	-2.3%	-29.9%	28.2µM*	-2.3%
CCN1C(c2ccccc2)=C(c2ccccc2)S/C1=C/C=C1\SC(=S)N(C)C1=O	-32.1%[11.6 µM]	-6.7%	-8.0%	17.8µM*[fluorescent]	?	?
O=S(=O)(O)c1cc(O)c2c(N=Nc3ccc(Nc4ccccc4)c4c(S(=O)(=O)O)cccc34)cc(S(=O)(=O)O)cc2c1	.	79.1%	.	20µM*[quencher]	15.2%	.
CCN1CCN(C(=O)/C=C/c2ccc(C(C)C)cc2)CC1	-13.4%	.	.	.	.	.
Nc1ccc(-c2c3ccc(=O)cc-3oc3cc(O)ccc23)cc1C(=O)O	?	-5.3%	-22.8%	.	.	.
Cc1ccc(-c2cn3c(n2)sc2cc(C(=O)NCc4cccs4)ccc23)cc1	.	1.0%	.	3.16µM*[quencher]	-15.0%	.
O=[N+]([O-])c1cccc(NC(=S)Nc2nc(-c3ccccc3Cl)cs2)c1	-3.4%	-12.1%	36.8%	.	.	.
CNC(CC(=O)c1ccc([N+](=O)[O-])cc1)C(Cl)(Cl)Cl (stereo unspecified)	44.7µM*	3.8%	3.9%	-24.5%	6.6%	-10.6%
O=c1ccc2c(-c3ccccc3)c3ccc(O)cc3oc-2c1	15.8µM*	-16.2%	?	.	.	.
SMILES	WRN inhibitor	BLM helicase inh	APEX1 inh	TexasRed fluor	TRb SRC2 PPI	RECQ1 inh
CCn1c(C)nc2cc(C(=O)NNC(=S)Nc3ccccc3Cl)ccc21	3.9%	5.5%	?	-1.1%	1.3%	-3.6%
C=C(CN(C)C)C(=O)c1cc(C)ccc1C	22.4µM*	.	.	.	.	.
O=C(CN1C(=O)NC2(CCCC2)C1=O)Nc1cccc(Cl)c1	-1.5%	1.6%	7.0%	.	.	.
Cc1cc(C)c(S(=O)(=O)/N=C2\C=C(NS(=O)(=O)c3ccccc3)C(=O)c3ccccc32)c(C)c1	-9.2%	-11.8%	-20.1%	.	.	.
COc1ccc(C(CC(=O)N2CCOCC2)c2c(OC)cc(OC)c3c(-c4ccccc4)cc(=O)oc23)cc1 (stereo unspecified)	-11.7%[11.6 µM]	22.4µM*!	31.6µM*!	0.0%	-4.2%	-21.0%
CC(=O)C1=C(O)C(=O)N(c2ccc(Br)cn2)C1c1ccccc1[N+](=O)[O-] (stereo unspecified)	9.6%	-0.6%	-11.2%	.	.	.
O=C(O)CCCNc1cc(N2CCC3(CC2)OCCO3)c2noc3c2c1C(=O)c1ccccc1-3	.	-25.4%	?	44.7µM*[fluorescent]	22.4µM*	-25.1%
CCOC(=O)N1CCN(c2cc(NCCC(=O)O)c3c4c(onc24)-c2ccccc2C3=O)CC1	-19.3%[57.1 µM]	-22.1%	?	12.6µM*[fluorescent]	28.2µM*	?
Cc1ccc(C(=O)/C=C/c2cc(Br)cc(Br)c2O)o1	79.4µM*	-18.4%	40.2%	.	.	.
Cc1cc2oc(C(=O)Nc3sc4c(c3C(=O)NCc3ccccc3)CCCC4)cc(=O)c2cc1C	.	-5.8%	.	-19.2%	3.6%	.
CCCCCCc1ccc(N)cc1	.	.	.	0.8%[201 µM]	-8.1%[201 µM]	.
c1cc2ccc3ccc4ccc5cccc6c(c1)c2c3c4c56	.	.	.	0.2%[201 µM]	-5.1%[201 µM]	.
Cc1cccc(NC(=O)c2ccc(OCc3c(C)noc3C)cc2)c1	-20.9%	.	-8.9%	.	.	.
COC(=O)c1c(NC(=O)COC(=O)c2ccccc2O)sc2c1CCCCC2	2.2%[57.1 µM]	0.0%	6.1%	?	-5.3%	-1.6%
Brc1ccc(Oc2ccc(Br)cc2)cc1	.	.	.	-2.8%[201 µM]	1.0%[201 µM]	.
CCOC(=O)C(=O)Cc1cccnn1	50.1µM*	.	.	.	.	.
N#C/C(=C\c1ccc(O)c(O)c1)C(=O)NCCCCc1ccccc1	.	?	?	-4.5%	0.5%	10µM*
O=C(O)c1cccc(-c2nc(-c3ccccc3C(F)(F)F)no2)c1	.	.	7.1%	.	.	.
CC(=O)c1ccc(N2CCN(C(=O)CS(=O)(=O)c3cccc4nsnc34)CC2)cc1	.	2.6%	.	-1.3%	0.2%	.
Cc1cc(NC(=O)C(=O)NCc2cccc(Cl)c2)no1	-0.8%	1.1%	4.1%	-0.1%	2.2%	i
CCOC(=O)C1=C(CSc2nc(-c3ccccc3)ccc2C#N)OC(N)=C(C#N)C1c1ccccc1 (stereo unspecified)	-27.3%	-16.7%	-1.7%	-0.1%	2.5%	22.4µM*
Cc1cc2c(cc1NS(=O)(=O)c1ccc(Br)cc1)n(C)c(=O)c(=O)n2C	.	3.0%	.	2239µM*[quencher]	-20.6%	.
Cc1ccc2c(c1)c1c(c(=O)n(-c3ccccc3C)c(=O)n1CC(=O)NCCC1=CCCCC1)n2C	.	-3.7%	.	-1.6%	-3.6%	.
